# Laboratory results reported in PubChem BioAssay (NCI).
# About 83,000 compounds went through this panel and 20% of them were active in at least one assay; those are over-represented in the sample as a whole.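 Single-concentration screen, 48 h exposure, 96-well plates. Endpoint: percent growth. Below 10 = active.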 Active and inactive are the calls of the source.
# Test system: RPMI-8226 leukemia
# Assay: NCI-60 one-dose screen, 48 h (100 = growth as untreated, 0 = no growth, -100 = all killed)
# Conditions: 10 µM unless noted
row,SMILES,growth
1,COc1cc(O)c2c(=O)c3c(CC=C(C)C)cc(OC)c(O)c3oc2c1,29.8% (inactive)
2,Cc1nc2sc(C(=O)Nc3cccc4ccccc34)c(N)c2cc1C(=O)c1ccccc1,15.6% (inactive)
3,Cc1cc(C(=O)CCCC(=O)c2cc(C)c(O)c(C)c2)cc(C)c1O,94.2% (inactive)
4,FC(F)(F)c1[nH]ncc1-c1nc2ccc3[nH]ncc3c2c2c1CCCC2,12.3% (inactive)
5,Nc1ncnc2c1N=C(c1ccc(F)cc1)CC(c1cccc(Nc3ccnc4cc(Cl)ccc34)c1)N2 (stereo unspecified),25.9% (inactive)
6,COC(=O)c1c2c(c(C)[n+]([O-])c1C)C(=O)C(NCc1ccccc1)=CC2=O,37.3% (inactive)
7,COc1cc(C=Nc2oc(-c3ccccc3)c(-c3ccccc3)c2C#N)cc(CN2CCCC2)c1O,100% (inactive)
8,NCCCNc1nc2ccccc2c2c(=O)c3cc(Cl)ccc3sc12,-37.9% (active)
9,O=C(/C=C/c1cccc(Oc2ccccc2)c1)c1ccc(Nc2nc(Nc3ccc(F)cc3)nc(Nc3ccc(Cl)cc3)n2)cc1,25.4% (inactive)
10,CCCCO[C@@H]1C=C2[C@H]3CC(C)(C)C(=O)C[C@]3(C(=O)O[C@@H]3O[C@H](CO[C@@H]4O[C@H](CO)[C@@H](OC5OC(C)C(O)C(O)C5O)[C@H](O)[C@H]4O)[C@@H](O)[C@H](O)[C@H]3O)CC[C@@]2(C)[C@]2(C)CC[C@H]3C(C)(C)C(=O)CC[C@]3(C)[C@@H]12 (stereo partly specified),20.4% (inactive)
11,COc1ccc2cc(-c3nc4ccc(C)cn4c3NCc3ccco3)c(=O)[nH]c2c1,62.3% (inactive)
